HT1080-NT tox: kills 2HG-producing HT-1080-NT fibrosarcoma cells; HT-1080-NT fibrosarcoma viability, CellTiter-Glo ATP luminescence, 48 h; Potency, µM (top dose mostly 46.1 µM), without a hit: top-dose activity, negative = less viability, usual class: cytotoxic; hit rate 1.6% among 360,000; AID 686970;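 also: NT is the 2HG producing partner of a matched IDH1 knockdown line; 0% = DMSO-treated cells and -100% = media-only wells without cells; nearly all actives have a fitted effect of over 55% in size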
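Toxicity toward the 2HG-producing NT line was scored as %Activity, normalised to DMSO and no-cell wells, from CellTiter-Glo luminescence after 48 hours' treatment.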
HT1080 IDH1KD tx: toxicity to HT-1080 IDH1 knockdown cells (counter line). HT-1080 IDH1 knockdown viability, ATP luminescence, 48 h. Potency, µM (doses to about 46.1 µM), for inactives: at the highest dose activity, negative = toxicity, hits mostly cytotoxic. hit rate 2% among 360,000. AID 686971;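 also: 0% = DMSO wells and -100% = cell-free medium wells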
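Assay cells: HT-1080 with IDH1 knockdown, 750 per well, RPMI/5% FBS. Exposure: 48 h at 37 °C following 2 h pre-incubation. Read: CellTiter-Glo luminescence; fitted concentration-response, curve class assigned.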
HepG2 viability: counter-screen for TGF-b inhibitors: cytotoxicity in HepG2 cells. HepG2 CAGA-GFP viability, ATP luminescence, 18 h. Potency, µM (titrated, usually from 46.1 µM), for the others: top-dose activity change, negative = cytotoxicity, actives largely listed as cytotoxic. hit rate 0.76% among 410,000
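HepG2 CAGA-GFP cells (1000/well, DMEM with 1% FBS) received compound, then TGF-beta at 500 pg/mL final, and were incubated 18 hours at 37 degrees C. Viability was read by CellTiter-Glo luminescence. Media-only wells were set as complete cell-killing and DMSO as no toxicity.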
TGFb SMAD3 inh: TGF-b pathway inhibition. HepG2 CAGA-GFP TGF-b/SMAD3 reporter, GFP fluorescence, 18 h; TGF-beta stimulated, 500 pg/mL final. Potency, µM (series often up to 46.1 µM), for inactives: at the highest dose activity, negative = inhibition, usual class: inhibitors. hit rate 1.2% among 410,000. AID 588855; also: % is scaled to controls: 0 for no effect and ±100 for the full control effect; nearly all actives have a fitted effect of over 65% in size
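HEPG2 CAGA-GFP cells (1000/well, DMEM with 1% FBS) were pre-incubated 2 h at 37 degrees C, given compound by pin tool, then stimulated with TGF-beta at 500 pg/mL final for 18 h before per-cell GFP fluorescence imaging.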
KB-V1 cytotox: kills drug-selected multidrug resistant KB-V1 cells; KB-V1 MDR cells viability, CellTiter-Glo, 72 h; Potency, µM (highest dose often 46.1 µM), actives largely listed as cytotoxic; hit rate 3.4% among 400,000; AID 1347076; also: % is scaled to controls: 0 for no effect and ±100 for the full control effect; nearly all actives have a fitted effect of over 60% in size
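Cytotoxicity toward P-gp-expressing KB-V1 cells was determined as loss of CellTiter-Glo luminescence after 72 h at 37 degrees C. Compounds were tested in quantitative HTS format across a concentration range, with curves fitted to normalized data.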
KB-3-1 cytotox: kills parental KB-3-1 adenocarcinoma cells | KB-3-1 viability, CellTiter-Glo ATP luminescence, 72 h | Potency, µM (doses to about 46.1 µM), usual class: cytotoxic | hit rate 1.4% among 400,000; also: % is scaled to controls: 0 for no effect and ±100 for the full control effect; nearly all actives have a fitted effect of over 60% in size
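Multi-concentration cytotoxicity screen in KB-3-1 cells grown in DMEM lacking phenol red with 10% FBS. After 72 h at 37 °C with compound, ATP-dependent luminescence was recorded.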
The depositor's hits bear a star; i = inactive; ? = inconclusive; nt = no result given; [ ] = remark or other dose. Rows were chosen to be rich in hits. Some 6.6% of all compounds tested hit in one or more screens of this group. Calls follow the shape of the dose curve; as a rule, active = well fitted curve in the direction sought with a large enough effect; inconclusive = small, poorly fitted or top-dose-only effect, or another doubt; inactive = no such curve, though single readings can be large; an effect the other way counts as inactive or inconclusive. Potency is read from the fitted curve at half-maximal effect.

SMILES | HT1080-NT tox | HT1080 IDH1KD tx | HepG2 viability | TGFb SMAD3 inh | KB-V1 cytotox | KB-3-1 cytotox
N#Cc1c(NC(=O)c2cnccn2)sc2c1CCCC2 | -20% | -24% | 4% | -3% | 16µM* | ?
CCN(C(=O)C1CCN(S(=O)(=O)c2ccc3c(c2)CCCN3C(=O)C2CCC2)CC1)c1cccc(C)c1 | nt | nt | 3% | 2% | i | i
O=C(Nc1cccc2cccnc12)c1ccc2c(c1)OCCO2 | 2% | 7% | -22% | 6% | 13µM* | i
CCc1cc(=O)n2c([nH]c3ccccc32)c1C#N | -12% | -2% | -46% | 8% | i | i
COc1ccccc1CNc1ccc(-c2nc(C)no2)cc1[N+](=O)[O-] | nt | nt | 7% | -2% | ? | ?
COc1cc(CNC2CCCCCCC2)cc(Cl)c1OC | -10% | ? | -41% | 27% | ? | ?
Fc1ccc(F)c(Nc2c3c(nc4ccc(Cl)cc24)CCC3)c1 | nt | nt | 18µM* | ? | i | i
N=c1c2c(ncn1Cc1ccco1)Oc1cc(O)ccc1C2c1ccccc1 (stereo not drawn) | -16% | -13% | -18% | 6% | ? | ?
O=C(O)Cn1nc(-c2ccc(Cl)cc2)ccc1=O | 4% | 8% | 2% | 0% | i | i
CCOc1ccccc1NC(=O)Cc1csc(COc2cccc(C)c2)n1 | nt | nt | -44% | nt | nt | nt
Cc1nn(Cc2c(Cl)cccc2Cl)c(C)c1NC(=O)c1cn(-c2ccccc2)nc1-c1ccccc1 | 3.7µM* | 4.1µM* | -2% | -21% | 9.2µM* | 8.2µM*
CN(CC(=O)Nc1ccccc1Br)C(=O)c1cccc(S(=O)(=O)N2CCc3ccccc32)c1 | -5% | -19% | -10% | -13% | 18µM* | i
COCc1nnc(NC(=O)C2CC(=O)N(c3ccc(C)c(Cl)c3)C2)s1 (stereo not drawn) | -13% | -7% | -1% | -1% | i | i
O=C(O)c1ccc(/C=N/N2CCN(C3c4ccccc4-c4ccccc43)CC2)cc1 | 5% | 2% | -5% | ? | i | i
CCc1ccc2oc(C(=O)NCc3ccncc3)c(C)c2c1 | 1% | -7% | -28% | -3% | 12µM* | ?
COc1ccccc1Nc1nc(-c2ccccc2)nc2ccccc12 | 1% | -3% | -27% | -2% | i | i
Cc1ccc(N=C2NC(=O)/C(=C/c3cccn3C)S2)cc1 | -29% | 10µM* | 6% | -3% | ? | ?
CCN(CC)C(=O)Cn1ncc2c([nH]c3ccc(C)cc32)c1=O | nt | nt | -4% | 4% | i | i
COc1cc2c(cc1NC(=S)Nc1cccc(C)c1)oc1ccccc12 | 10µM* | ? | -25% | -1% | i | i
CCOc1ccc2nc(NC(=S)NCc3ccccc3)sc2c1 | ? | 4µM* | -28% | -6% | i | i
